Test results published in PubChem BioAssay (Tox21).
Inconclusive results are not listed. Active and inactive are the calls of the source. Calls follow the shape of the full dose curve.

experiment: qHTS assay to identify small molecule agonists or antagonists of the thyroid stimulating hormone receptor (TSHR) signaling pathway - wild type cell line counter screen (AID 1259384); details: HEK293 wild type, cAMP HTRF counter-screen, stronger effect = higher value; series mostly up to 92.4 µM; cAMP activity change: at the top concentration
Text: U.S. Tox21 Program National Center for Advancing Translational Sciences [NCATS] NIH Chemical Genomics Center [NCGC] U.S. Environmental Protection Agency [EPA] National Institutes of Environmental Health Sciences [NIEHS] National Toxicology Program [NTP] U.S. Food and Drug Administration [FDA] Tox21 Assay Overview: TSHR is the receptor for thyrotropin (thyroid stimulating hormone or TSH), a member of the glycoprotein hormone family. TSH is released by the anterior pituitary gland and is the main regulator of thyroid gland growth and development. Upon binding circulating thyrotropin, a G-protein signal cascade activates adenylyl cyclase and […] cAMP concentration is increased. cAMP is a key second messenger involved extensively in cellular signal transduction pathways associated with the majority of G-protein coupled receptors (GPCRs). The activation of these GPCRs by neurotransmitters, lipids, nucleotides, peptides and hormones results in the activation or the inhibition of plasma membrane-bound adenylate cyclase through heterotrimeric G-proteins. A cell-based TSHR-Hek293 assay can be used to identify TSHR agonists. To eliminate the false positive compounds identified from screening a cell-based TSHR-Hek293 cell line, cAMP assay in a wild type Hek293 cells was used as a counter screening.
Tox21 Assay Protocol Summary: Hek293 cells (wild type) were dispensed at 800 cells/4 uL/well in 1536-well white plates using a Multidrop dispenser. After the assay plates were incubated at a 37 C/5% CO2 incubator for 18 hrs, 23 nL of compounds dissolved in DMSO, positive controls or DMSO only was transferred to the assay plate by a pin tool, followed by 1 ul medium containing Ro20-1724. After 30 min of incubation at room temperature, 2.5 ul/well of cAMP-d2 and 2.5 ul/well of anti-cAMP-cryptate were added respectively into the assay plates using a Flying Reagent Dispenser. The plates were incubated at room temperature for 1 hr. The fluorescence intensity in the plates was measured using an Envision plate reader. Each test compound was measured at 15 concentrations and in triplicates.
% is scaled to controls: 0 for no effect and ±100 for the full control effect.

| Structure (SMILES) | cAMP activity change | outcome |
| --- | --- | --- |
| CCCCCCCCCCCCCCCS(=O)(=O)Oc1ccccc1 | 8.09% [at 42.5 µM] (inactive) |  |
| Cc1cc(O)c(C(C)(C)C)cc1C(C)(C)C | -0.353% (inactive) |  |
| CN(C)c1ccc(SC#N)cc1 | -8.58% (inactive) |  |
| CN(C)C(=O)C1(N2CCCCC2)CCN(CC[C@@]2(c3ccc(Cl)c(Cl)c3)CN(C(=O)c3ccccc3)CCO2)CC1 | 1.89% (inactive) |  |
| NC(=NCCCCCCN=C(N)/N=C(\N)Nc1ccc(Cl)cc1)/N=C(\N)Nc1ccc(Cl)cc1 |  | inactive |
| CCCCCCCCn1sc(Cl)c(Cl)c1=O | 3.6% (inactive) |  |
| COC(=O)C1=C(C)NC(C)=C(C(=O)OCC(C)C)C1c1ccccc1[N+](=O)[O-] (stereo not given) |  | inactive |
| C1CCCC1 | -0.107% (inactive) |  |
| CCCCCCCCNC(C)C(O)c1ccc(SC(C)C)cc1 (stereo not given) | 8.2% [at 42.5 µM] (inactive) |  |
| CCc1oc2ccccc2c1C(=O)c1cc(Br)c(O)c(Br)c1 | 8.79% [at 42.5 µM] (inactive) |  |
| O=Cc1cc(O)ccc1Br | -0.545% (inactive) |  |
| Cc1cc(O)c(Cl)c(C)c1Cl | 2.25% (inactive) |  |
| O=C(OCC1CO1)C1CCCCC1C(=O)OCC1CO1 (stereo not given) | -3.92% (inactive) |  |
| CCCCCCCC/C=C\CCCCCCCCOCCO | -0.836% (inactive) |  |
| C[C@]12CCC(=O)C=C1CC[C@@H]1[C@@H]2[C@@H](O)C[C@@]2(C)[C@H]1CC[C@]2(O)C(=O)COC(=O)CCC(=O)O | -0.326% [at 42.5 µM] (inactive) |  |
| CCC(C)(C)C1CCCCC1OC(C)=O (stereo not given) | -1.67% (inactive) |  |
| C[n+]1ccn(Cc2ccccc2)c1 | 2.67% (inactive) |  |
| CN(C)c1ccc(C2(c3ccc(N(C)C)cc3)OC(=O)c3cc(N(C)C)ccc32)cc1 | -2.32% (inactive) |  |
| O=C(OCC(COC(=O)c1ccccc1)(COC(=O)c1ccccc1)COC(=O)c1ccccc1)c1ccccc1 | 3% (inactive) |  |
| O=c1[nH]cnc2nc[nH]c12 | 0.233% [at 42.5 µM] (inactive) |  |

| Structure (SMILES) | cAMP activity change | outcome |
| --- | --- | --- |
| CCN(CCC#N)c1ccc(N=Nc2c(Cl)cc([N+](=O)[O-])cc2Cl)cc1 | -3.68% (inactive) |  |
| COc1cc(-c2nc(NC(=O)c3cc4cc(C)cc(C)c4n3CC(=O)O)sc2CCC2CCCCC2)c(OC)cc1Cl | 2.39% (inactive) |  |
| CCCCCCCCCCC=O | -1.45% (inactive) |  |
| [Cl][Au]([Cl])[Cl] | 17.5% (inactive) |  |
| C[C@@H]1C[C@H]2[C@@H]3CCC4=CC(=O)C=C[C@]4(C)[C@@]3(Cl)[C@@H](O)C[C@]2(C)[C@@]1(OC(=O)c1ccco1)C(=O)CCl | 2.81% [at 42.5 µM] (inactive) |  |
| CCCCCCOC(=O)c1ccc(O)cc1 |  | inactive |
| CC1(C)CCC(C)(C)c2cc(C(=O)Nc3ccc(C(=O)O)cc3)ccc21 | 5.51% (inactive) |  |
| Oc1ccc(N=Nc2ccccc2)cc1 | 2.15% (inactive) |  |
| O=CC=C(c1ccccc1)c1ccccc1 | -5.96% (inactive) |  |
| CCN(C(=O)N(CC)c1ccccc1)c1ccccc1 | -1.75% (inactive) |  |
| O=c1cccccc1O | 3.64% (inactive) |  |
| CCc1cc(Cc2cc(CC)cc(C(C)(C)C)c2O)c(O)c(C(C)(C)C)c1 | 2.11% (inactive) |  |
| CCCN(CCC)c1c([N+](=O)[O-])cc(C(F)(F)F)c(N)c1[N+](=O)[O-] | 8.09% (inactive) |  |
| O=C(O)c1cc(O)c2c(c1)C(=O)c1cccc(O)c1C2=O | -2.39% (inactive) |  |
| CC(C)OC(=O)c1cc2c(OCC(O)CNC(C)(C)C)cccc2[nH]1 (stereo not given) | 2.08% [at 42.5 µM] (inactive) |  |
| CCc1cc(Cc2cc(CC)c(N)c(CC)c2)cc(CC)c1N | 1.95% (inactive) |  |
| Oc1cccc2cc3cccc(O)c3c(O)c12 | 6.86% (inactive) |  |
| CCCCCCCCCCCCCCCC[N+](C)(C)CCN(Cc1ccc(OC)cc1)c1ncccn1 | 5.1% [at 42.5 µM] (inactive) |  |
| CCCCCCCCCCCCCC[P+](CCCC)(CCCC)CCCC (tested in a mixture with another compound) | 0.646% (inactive) |  |
| On1ccccc1=S | 0.141% (inactive) |  |
